What is called inhibition is the relative decrease from the control value, in per cent.

The target in assay [1] is Serine/threonine-protein kinase MRCK alpha (Homo sapiens) (UniProt Q5VT25). The following applies: at 0.1 µM.
For assay [2] the target is unchanged. The following applies: at 1 µM.
Assay [3] concerns the target Serine/threonine-protein kinase MRCK beta (Homo sapiens) (UniProt Q9Y5S2). The following applies: at 0.1 µM.
For assay [4] the target is unchanged. The following applies: at 1 µM.
The target in assay [5] is Ribosomal protein S6 kinase alpha-5 (Homo sapiens) (UniProt O75582). The following applies: at 0.1 µM.
Chain of Ribosomal protein S6 kinase alpha-5 (Homo sapiens) (O75582 whole entry, looked up): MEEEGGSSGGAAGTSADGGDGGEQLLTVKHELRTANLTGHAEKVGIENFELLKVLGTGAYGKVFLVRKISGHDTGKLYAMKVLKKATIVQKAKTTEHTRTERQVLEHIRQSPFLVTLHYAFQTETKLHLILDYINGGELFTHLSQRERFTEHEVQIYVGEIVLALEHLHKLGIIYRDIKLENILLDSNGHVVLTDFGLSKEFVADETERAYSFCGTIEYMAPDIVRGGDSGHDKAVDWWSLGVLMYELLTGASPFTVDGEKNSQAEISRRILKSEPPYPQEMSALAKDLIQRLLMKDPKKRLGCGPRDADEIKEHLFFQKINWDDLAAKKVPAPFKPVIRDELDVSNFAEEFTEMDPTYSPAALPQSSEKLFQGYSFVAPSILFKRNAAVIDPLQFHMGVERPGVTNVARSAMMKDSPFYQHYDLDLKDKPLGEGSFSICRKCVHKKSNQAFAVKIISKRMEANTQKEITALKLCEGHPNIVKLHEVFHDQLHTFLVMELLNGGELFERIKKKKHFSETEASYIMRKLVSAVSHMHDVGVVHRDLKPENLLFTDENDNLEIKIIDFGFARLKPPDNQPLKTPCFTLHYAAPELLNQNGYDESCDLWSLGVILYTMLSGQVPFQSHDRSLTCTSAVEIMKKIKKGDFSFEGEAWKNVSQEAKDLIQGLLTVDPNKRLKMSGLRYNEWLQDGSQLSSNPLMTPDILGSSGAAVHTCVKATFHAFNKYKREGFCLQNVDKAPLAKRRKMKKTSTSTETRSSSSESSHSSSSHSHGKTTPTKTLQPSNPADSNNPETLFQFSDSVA
For assay [6] the target is unchanged. The following applies: at 1 µM.
The target in assay [7] is Ribosomal protein S6 kinase alpha-4 (Homo sapiens) (UniProt O75676). The following applies: at 0.1 µM.
The target is the same in assay [8]. The following applies: at 1 µM.
Assay [9] concerns the target Ribosomal protein S6 kinase beta-1 (Homo sapiens) (UniProt P23443). The following applies: at 0.1 µM.
Assay [10] shares this target. The following applies: at 1 µM.

Chain of Serine/threonine-protein kinase MRCK beta (Homo sapiens) (Q9Y5S2 whole entry): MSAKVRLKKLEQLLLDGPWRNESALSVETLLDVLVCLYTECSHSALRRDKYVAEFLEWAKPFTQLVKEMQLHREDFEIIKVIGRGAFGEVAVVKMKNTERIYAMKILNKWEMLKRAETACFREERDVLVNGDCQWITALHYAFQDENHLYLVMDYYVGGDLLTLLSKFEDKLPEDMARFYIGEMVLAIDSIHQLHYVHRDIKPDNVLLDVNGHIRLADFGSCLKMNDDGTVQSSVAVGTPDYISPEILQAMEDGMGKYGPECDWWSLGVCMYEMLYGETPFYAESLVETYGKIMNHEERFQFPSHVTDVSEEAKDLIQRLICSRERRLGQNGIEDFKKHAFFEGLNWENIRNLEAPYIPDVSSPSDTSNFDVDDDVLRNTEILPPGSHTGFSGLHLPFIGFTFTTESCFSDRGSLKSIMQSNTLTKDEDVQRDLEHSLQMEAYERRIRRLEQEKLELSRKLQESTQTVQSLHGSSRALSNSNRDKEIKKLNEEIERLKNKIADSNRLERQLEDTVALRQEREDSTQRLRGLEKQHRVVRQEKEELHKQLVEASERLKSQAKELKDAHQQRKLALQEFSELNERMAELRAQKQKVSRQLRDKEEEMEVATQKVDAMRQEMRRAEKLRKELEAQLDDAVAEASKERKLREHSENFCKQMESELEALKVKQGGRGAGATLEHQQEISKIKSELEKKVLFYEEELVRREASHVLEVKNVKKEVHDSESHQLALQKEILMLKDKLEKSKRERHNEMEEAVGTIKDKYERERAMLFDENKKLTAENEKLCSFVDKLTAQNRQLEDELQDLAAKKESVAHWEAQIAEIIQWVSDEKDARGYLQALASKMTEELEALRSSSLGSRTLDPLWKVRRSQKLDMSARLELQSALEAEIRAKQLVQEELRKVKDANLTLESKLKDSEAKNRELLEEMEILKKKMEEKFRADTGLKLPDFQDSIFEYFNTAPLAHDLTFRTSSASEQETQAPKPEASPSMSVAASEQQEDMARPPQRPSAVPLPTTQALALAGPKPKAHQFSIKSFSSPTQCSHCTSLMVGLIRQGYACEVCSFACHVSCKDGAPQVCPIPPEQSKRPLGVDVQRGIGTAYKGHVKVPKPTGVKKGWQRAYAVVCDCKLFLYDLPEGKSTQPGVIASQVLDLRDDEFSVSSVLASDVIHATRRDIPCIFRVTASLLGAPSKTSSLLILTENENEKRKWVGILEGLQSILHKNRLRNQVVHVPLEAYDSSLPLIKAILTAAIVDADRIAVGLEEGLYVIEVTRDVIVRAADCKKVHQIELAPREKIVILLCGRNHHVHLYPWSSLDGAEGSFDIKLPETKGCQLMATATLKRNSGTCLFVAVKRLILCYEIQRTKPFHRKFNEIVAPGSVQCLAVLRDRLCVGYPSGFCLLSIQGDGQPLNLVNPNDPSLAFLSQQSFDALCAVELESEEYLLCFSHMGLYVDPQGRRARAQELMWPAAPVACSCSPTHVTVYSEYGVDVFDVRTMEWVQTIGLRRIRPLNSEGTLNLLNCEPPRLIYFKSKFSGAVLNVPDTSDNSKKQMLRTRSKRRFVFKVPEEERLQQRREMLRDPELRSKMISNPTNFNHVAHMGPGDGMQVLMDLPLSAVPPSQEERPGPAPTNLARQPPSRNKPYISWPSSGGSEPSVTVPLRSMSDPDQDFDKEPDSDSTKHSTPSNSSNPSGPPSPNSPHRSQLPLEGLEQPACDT
Chain of Serine/threonine-protein kinase MRCK alpha (Homo sapiens) (Q5VT25 whole entry): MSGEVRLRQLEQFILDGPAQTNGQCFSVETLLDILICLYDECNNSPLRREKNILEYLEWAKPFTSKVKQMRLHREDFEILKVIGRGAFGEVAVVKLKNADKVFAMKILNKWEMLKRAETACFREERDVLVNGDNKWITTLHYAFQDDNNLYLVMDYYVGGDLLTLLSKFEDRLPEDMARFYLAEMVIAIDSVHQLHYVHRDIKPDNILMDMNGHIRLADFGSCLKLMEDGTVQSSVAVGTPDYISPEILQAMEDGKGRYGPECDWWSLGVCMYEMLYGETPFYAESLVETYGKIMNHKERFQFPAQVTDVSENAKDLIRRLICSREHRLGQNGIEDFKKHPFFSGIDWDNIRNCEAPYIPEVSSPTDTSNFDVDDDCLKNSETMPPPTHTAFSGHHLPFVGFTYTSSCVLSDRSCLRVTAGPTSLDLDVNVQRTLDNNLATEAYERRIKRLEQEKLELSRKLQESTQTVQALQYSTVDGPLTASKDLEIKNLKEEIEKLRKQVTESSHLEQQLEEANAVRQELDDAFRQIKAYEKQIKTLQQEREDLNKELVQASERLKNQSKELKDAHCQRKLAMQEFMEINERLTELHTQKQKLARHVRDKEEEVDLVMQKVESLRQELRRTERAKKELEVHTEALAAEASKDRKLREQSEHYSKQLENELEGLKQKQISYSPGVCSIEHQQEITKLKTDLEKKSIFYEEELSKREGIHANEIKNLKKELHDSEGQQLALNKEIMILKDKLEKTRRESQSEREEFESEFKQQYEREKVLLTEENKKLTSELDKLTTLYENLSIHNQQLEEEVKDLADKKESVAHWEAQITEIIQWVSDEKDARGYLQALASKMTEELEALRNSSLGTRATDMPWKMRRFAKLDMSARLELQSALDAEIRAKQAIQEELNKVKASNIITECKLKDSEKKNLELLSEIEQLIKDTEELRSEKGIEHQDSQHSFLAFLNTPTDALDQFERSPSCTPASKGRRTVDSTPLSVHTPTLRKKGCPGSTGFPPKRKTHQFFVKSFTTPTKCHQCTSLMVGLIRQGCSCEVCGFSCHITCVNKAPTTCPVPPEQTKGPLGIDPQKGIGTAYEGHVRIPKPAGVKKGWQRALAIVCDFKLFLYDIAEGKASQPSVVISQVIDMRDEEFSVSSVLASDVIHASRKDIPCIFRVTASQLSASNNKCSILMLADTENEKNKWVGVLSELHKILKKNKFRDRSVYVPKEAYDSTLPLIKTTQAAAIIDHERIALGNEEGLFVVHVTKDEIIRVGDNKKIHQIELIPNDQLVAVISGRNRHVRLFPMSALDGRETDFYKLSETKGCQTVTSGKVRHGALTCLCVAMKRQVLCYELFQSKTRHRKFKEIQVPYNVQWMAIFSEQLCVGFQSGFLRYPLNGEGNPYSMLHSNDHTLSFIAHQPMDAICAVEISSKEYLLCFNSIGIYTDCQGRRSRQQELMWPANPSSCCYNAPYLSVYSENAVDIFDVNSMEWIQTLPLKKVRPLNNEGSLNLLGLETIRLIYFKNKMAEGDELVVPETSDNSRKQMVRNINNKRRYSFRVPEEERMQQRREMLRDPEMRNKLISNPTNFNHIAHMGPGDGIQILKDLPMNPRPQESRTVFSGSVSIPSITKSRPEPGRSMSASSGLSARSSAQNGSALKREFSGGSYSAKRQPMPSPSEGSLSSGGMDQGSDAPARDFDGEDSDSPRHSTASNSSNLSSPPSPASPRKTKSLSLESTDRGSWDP
Chain of Ribosomal protein S6 kinase beta-1 (Homo sapiens) (P23443 whole entry, looked up): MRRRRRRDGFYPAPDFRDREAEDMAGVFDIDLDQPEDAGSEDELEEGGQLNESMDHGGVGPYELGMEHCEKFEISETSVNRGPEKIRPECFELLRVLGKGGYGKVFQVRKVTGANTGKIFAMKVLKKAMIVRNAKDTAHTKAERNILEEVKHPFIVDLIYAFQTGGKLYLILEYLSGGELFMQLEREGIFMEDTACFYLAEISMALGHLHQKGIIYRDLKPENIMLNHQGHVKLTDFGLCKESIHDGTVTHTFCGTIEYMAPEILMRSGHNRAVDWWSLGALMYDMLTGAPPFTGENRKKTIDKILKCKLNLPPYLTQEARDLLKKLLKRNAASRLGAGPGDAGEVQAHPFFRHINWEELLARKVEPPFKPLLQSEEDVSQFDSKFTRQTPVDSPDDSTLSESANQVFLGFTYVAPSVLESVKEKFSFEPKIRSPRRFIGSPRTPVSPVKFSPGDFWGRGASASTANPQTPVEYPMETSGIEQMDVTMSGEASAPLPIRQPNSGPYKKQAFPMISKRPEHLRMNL

For `Cc1ccc(NC(=O)c2ccnc(N3CCCC3)c2)cc1-c1ccc(C(=O)NCC2CC2)cc1`, the inhibition in assay [1] is 1.01%; in [2], -0.76%; in [3], 1.8%; in assay [4], 2.5%; in assay [5], 2.8%; in assay [6], 2.72%. Also, the inhibition in [7] stood at 3.43%; in [8], 8.63%; in assay [9], 1.53%; in assay [10] it was 2.76%.
Take `COc1ccc(COc2ccc(Cc3cnc(N)nc3N)cc2OC)cc1`: the inhibition in assay [1] was 1.99%; in assay [2], -0.63%; in assay [3] it was 3.11%; in assay [4] it was 3.93%; in [5] it was 8.75%; in assay [6] it was 5.97%. Also, the inhibition in assay [7] amounted to 1.99%; in [8] it was 1.84%; in assay [9], 1.54%; in assay [10] it was 0.73%.
For `Cn1cc(C=C2C(=O)Nc3cccnc32)c2ccccc21`, the inhibition is 0.96% in assay [1]; 0.55% in [2]; 1.17% in [3]; 0.99% in [4]; 2.12% in assay [5]; 3.29% in assay [6]. Also, the inhibition turned out to be 2.56% in assay [7], 10.1% in assay [8], 1.61% in assay [9] and 3.78% in assay [10].
For `O=C1NC(=O)C(N2CCc3ccccc32)=C1c1ccc(Cl)cc1`, the inhibition is 0.19% in assay [1]; 0.98% in [2]; 0.69% in assay [3]; 1.86% in [4]; 9.94% in assay [5]; 7.93% in [6]. Also, the inhibition was 1.73% in assay [7], 4.02% in [8], 1.81% in assay [9] and 1.76% in assay [10].
As to `Nc1ncnc2occ(-c3ccc(NC(=O)Nc4cccc(C(F)(F)F)c4)cc3)c12`, the inhibition is -3.03% in assay [1]; 0.21% in [2]; 0.84% in [3]; 1.21% in assay [4]; 6.35% in [5]; 19.5% in [6]. In addition, the inhibition worked out at 3.31% in assay [7], 20.8% in assay [8], 21% in assay [9] and 73.5% in assay [10].
In the case of `CS(=O)(=O)Nc1ccc(N/C=C2\C(=O)Nc3ccccc32)cc1`, the inhibition is -2.44% in assay [1]; -0.5% in [2]; 0.24% in assay [3]; -0.45% in assay [4]; -1.26% in assay [5]; -0.97% in [6]. For the same compound, the inhibition in [7] was -0.53%; in assay [8] it was 7.44%; in [9], -0.58%; in assay [10], 3.4%.
In the case of `Cc1nnc(-c2ccc(C)c(-c3ccc(C(=O)Nc4cccc(C#N)c4)cc3)c2)o1`, the inhibition in assay [1] was 0.21%; in assay [2] it was 2.76%; in assay [3], -0.92%; in assay [4], -0.91%; in assay [5], 1.21%; in [6] it was 1.62%. Besides, the inhibition in assay [7] was 0.19%; in assay [8], 2.28%; in assay [9] it was 1.45%; in [10], 1.91%.
In the case of `O=C1NC(=O)C(c2ccc(Cl)cc2)=C1Nc1ccc(Cl)c(C(=O)O)c1`, the inhibition in assay [1] was -0.29%; in [2], -0.46%; in assay [3], 0.31%; in assay [4], -0.42%; in [5] it was -1.75%; in [6], -1.95%. Besides, the inhibition was -2.17% in assay [7], -1.54% in assay [8], -1.54% in assay [9] and -1.25% in assay [10].
Turning to `CCn1c(-c2nonc2N)nc2c(N3CCCC3)nccc21`, the inhibition in assay [1] is -0.27%; in assay [2] it was 5.42%; in [3] it was -0.1%; in assay [4] it was 2.55%; in assay [5], -0.19%; in assay [6] it was 11.2%. In addition, the inhibition is -0.68% in assay [7], 3.67% in assay [8], -0.49% in assay [9] and 8.23% in assay [10].
With `CC1=C(C(=O)Nc2ccc3[nH]ncc3c2)C(c2ccc3ccccc3c2)CC(=O)N1` (stereo not given), the inhibition in assay [1] turned out to be 3.1%; in assay [2], 22.7%; in [3] it was 5.85%; in assay [4], 37.9%; in [5], 10.7%; in assay [6] it was 47.6%. For the same compound, the inhibition in [7] worked out at 6.16%; in assay [8], 34.1%; in assay [9] it was 2.41%; in assay [10], 21.4%.
Consider `CCN1CCC(CC(=O)Nc2n[nH]c3nc(-c4cccs4)c(Br)cc23)CC1`, for which the inhibition was -1% in assay [1]; -0.59% in assay [2]; 0.24% in [3]; 0.47% in assay [4]; -2.28% in assay [5]; 0.61% in [6]. For the same compound, the inhibition in assay [7] is -2.08%; in assay [8] it was -1.67%; in [9], -1.91%; in [10], 0.59%.
Consider `COc1cc2ncn(-c3cc(OCc4ccccc4Cl)c(C(N)=O)s3)c2cc1OC`, for which the inhibition in [1] was -0.28%; in [2] it was 2.18%; in assay [3], 0.86%; in assay [4], 1.67%; in assay [5], -5.34%; in [6], -5.25%. The inhibition was 0.79% in assay [7], 3.02% in assay [8], 0.47% in [9] and 0.64% in assay [10].
Regarding `COc1ccc2cc(-c3c(-c4ccncc4)nc(-c4ccc([S+](C)[O-])cc4)n3C)ccc2c1` (stereo not given), the inhibition in assay [1] came to 0.19%; in assay [2] it was 1.36%; in [3], 0.92%; in [4] it was 1.62%; in assay [5], 3.04%; in assay [6], 1.94%. The inhibition stood at 1.31% in [7], 4.13% in assay [8], 2.56% in assay [9] and 2.88% in [10].
Take `O=C1Nc2ccc(C(=O)c3ccco3)cc2C1=Cc1cc(Cl)c(O)c(Cl)c1`: the inhibition is -0.25% in assay [1]; 1.33% in assay [2]; -0.3% in assay [3]; 1.6% in assay [4]; 2.41% in [5]; 5.05% in assay [6]. Further, the inhibition in assay [7] came to 0.41%; in assay [8], 4.81%; in assay [9], 0.47%; in [10], 3.14%.
`COc1ccc(-c2coc3ncnc(N)c23)cc1`: the inhibition is 0.52% in assay [1]; -0.11% in assay [2]; 1.16% in assay [3]; 1.93% in assay [4]; 9.6% in assay [5]; 8.17% in assay [6]. For the same compound, the inhibition in assay [7] was 1.64%; in [8] it was 3.84%; in [9], 1.77%; in assay [10], 2.26%.
In the case of `NS(=O)(=O)c1cccc(-c2ccc3c(NC(=O)C4CC4)n[nH]c3c2)c1`, the inhibition in assay [1] was 0.11%; in [2], -0.38%; in assay [3], 0.03%; in [4] it was 2.23%; in assay [5], -0.03%; in [6], 1.96%. Besides, the inhibition in [7] was -0.84%; in [8] it was 0.37%; in [9], -1.3%; in assay [10] it was 0.07%.
`Nc1nc(-c2ccc3c(c2)C(=Cc2cc(Br)c(O)c(Br)c2)C(=O)N3)cs1`: the inhibition in assay [1] is -0.3%; in [2] it was -1.5%; in assay [3] it was 0.42%; in [4], 0.83%; in assay [5] it was -1.16%; in assay [6], 0.13%. The inhibition in assay [7] was -1.47%; in [8], -0.48%; in assay [9] it was -1.65%; in [10], 1.12%.

For the origin of these results see ChEMBL document CHEMBL1961873, “Compounds: GSK PKIS; Assays: Nanosyn kinase panel” (2012).
